Laboratory results taken from PubChem BioAssay (NCI).
“And” between values parts separate entries of the source, which are not always exact repeats. Equal values may be shown once. The panel holds about 83,000 compounds, 20% with a hit somewhere; the sample as a whole holds those more often.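 A percent growth of 40 corresponds to 60% growth inhibition; 0 means no net growth; -100 means all cells died. Active threshold: below 10.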 The source made the active and inactive calls.

Columns and labels:
Test in all cases: NCI-60 one-dose screen, 48 h (100 = growth as untreated, 0 = no growth, -100 = all killed)
Details in all cases: 10 µM unless noted
[1] = test system: NCI-H23 lung
[2] = test system: NCI-H226 lung
[3] = test system: NCI-H322M lung
[4] = test system: HOP-62 NSCLC
[5] = test system: NCI-H460 lung
[6] = test system: HOP-92 NSCLC
[7] = test system: NCI-H522 lung
[8] = test system: A549/ATCC NSCLC
[9] = test system: 786-0 renal
[10] = test system: COLO 205 colon

Structure (SMILES) | growth [1] | growth [2] | growth [3] | growth [4] | growth [5] | growth [6] | growth [7] | growth [8] | growth [9] | growth [10]
C1=C(c2ccccc2)C(c2ccc(OCCN3CCCCC3)cc2)Oc2ccccc21 (stereo not given) | 58.4% (inactive) | 74.4% (inactive) | 77.4% (inactive) | 60.5% (inactive) | -20.2% (active) | 59.3% (inactive) | 24.7% (inactive) | 59.2% (inactive) | 55.6% (inactive) | -55.1% (active)
Cc1ccc2c(ccc3c[n+]4c5ccccc5ccc4n32)c1 | 10.4% (inactive) | 7.48% (active) | 12.7% (inactive) | 0.81% (active) | 1.99% (active) | -11.1% (active) | -33.4% (active) | 4.82% (active) | 27.4% (inactive) | -34.2% (active)
O=C1c2ccccc2C(=O)N1c1ccccc1 | 106% (inactive) | 101% (inactive) | 99.1% (inactive) | 96.9% (inactive) | 104% (inactive) | 104% (inactive) | 90.9% (inactive) | 90.7% (inactive) | 105% (inactive) | 106% (inactive)
CCOC(=O)c1c(C)[nH]c(CO)c1C | 99.1% (inactive) | 114% (inactive) | 94.9% (inactive) | 93.9% (inactive) | 110% (inactive) | 101% (inactive) | 84.3% (inactive) | 90.7% (inactive) | 106% (inactive) | 104% (inactive)
Nc1ncnc2c1ncn2C1OC(CO)C(O)C1O (stereo not given) | 111% (inactive) and 93.6% (inactive) and 103% (inactive) | 105% (inactive) and 82.7% (inactive) and 103% (inactive) | 114% (inactive) and 60.9% (inactive) and 111% (inactive) | 120% (inactive) and 93.4% (inactive) and 95% (inactive) | 113% (inactive) and 43.4% (inactive) and 103% (inactive) | 93.4% (inactive) and 100% (inactive) and 89.5% (inactive) | 106% (inactive) and -20.2% (active) and 110% (inactive) | 106% (inactive) and 97.7% (inactive) | 104% (inactive) and 73.7% (inactive) and 100% (inactive) | 121% (inactive) and 100% (inactive)
O=C(O)c1ccc2c3c(ncnc13)-c1ccccc1C2=O | -76.7% (active) | 52.4% (inactive) | 23.7% (inactive) | 12.3% (inactive) | 11.5% (inactive) | 81% (inactive) | 77.7% (inactive) | -6.25% (active) | 84.5% (inactive) | 54.7% (inactive)
Cc1ccc(NS(=O)(=O)c2ccc(C)cc2)cc1 | 100% (inactive) and 98.2% (inactive) | 95.9% (inactive) and 88.6% (inactive) | 102% (inactive) and 91.5% (inactive) | 98.5% (inactive) and 92.7% (inactive) | 107% (inactive) and 106% (inactive) | 100% (inactive) and 96.7% (inactive) | 97.9% (inactive) and 77.9% (inactive) | 88.1% (inactive) and 107% (inactive) | 100% (inactive) and 99.3% (inactive) | 111% (inactive) and 103% (inactive)
O=C(Nc1cccc(Br)c1)Oc1ccc(Cl)c2cccnc12 | -8.8% [100 µM] (active) | 14.5% [100 µM] (inactive) | 82.3% [100 µM] (inactive) | 31% [100 µM] (inactive) | 12.2% [100 µM] (inactive) | 40.7% [100 µM] (inactive) | -56.5% [100 µM] (active) | 23.6% [100 µM] (inactive) | 89.3% [100 µM] (inactive) | 55.8% [100 µM] (inactive)
CCC(CC)COC(=O)c1ccc(O)c(O)c1 | 81% (inactive) | 63.9% (inactive) | 85.3% (inactive) | 50.3% (inactive) | 73.8% (inactive) | 31.1% (inactive) | -5.6% (active) | 52% (inactive) | 78.5% (inactive) | 95.7% (inactive)
CNc1ccc(N)cc1 | 103% (inactive) | 96.4% (inactive) | 103% (inactive) | 106% (inactive) | 106% (inactive) | 135% (inactive) | 87.5% (inactive) | 111% (inactive) | 110% (inactive) | 141% (inactive)
NC(N)=N/N=C/c1ccc([N+](=O)[O-])o1 | 65.5% (inactive) | 100% (inactive) | 87.2% (inactive) | 113% (inactive) | 80.2% (inactive) | 106% (inactive) | 70.1% (inactive) | 80.2% (inactive) | 98% (inactive) | 3.2% (active)
CC(=O)Nc1cccc2cc(O)ccc12 | 99% (inactive) and 101% (inactive) and 103% (inactive) | 98.2% (inactive) and 98.1% (inactive) and 102% (inactive) | 110% (inactive) and 116% (inactive) | 100% (inactive) and 93.1% (inactive) and 95.8% (inactive) | 114% (inactive) and 103% (inactive) and 105% (inactive) | 64.6% (inactive) and 88.7% (inactive) and 73.6% (inactive) | 101% (inactive) and 109% (inactive) and 84.1% (inactive) | 118% (inactive) and 111% (inactive) and 98.6% (inactive) | 109% (inactive) and 104% (inactive) and 98.9% (inactive) | 106% (inactive) and 110% (inactive) and 104% (inactive)
